Experimental data reported in the supplement of paper PMC12532568.
Where a name gives a salt, the structure may show the parent alone.

Test system: Danio rerio larvae Tg(actc1b:ZsGreen-LC3), 3 dpf
Assay: LC3 puncta relative area vs vehicle, without NH4Cl (log2 fold change); higher = more autophagosomes
Conditions: 10 µM; treatment time 16 h; NH4Cl: none
Experimental: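 Transgenic Tg(actc1b:ZsGreen-map1lc3) zebrafish larvae (2 dpf) were treated for 16 h with Tocris library compounds at 10 µM (n = 12 larvae per compound). Skeletal-muscle LC3 puncta area relative to body area was measured by high-content confocal imaging before and after 4 h of 100 mM NH4Cl (autophagic flux), normalised to vehicle (DMSO), and reported as log2 fold change.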

Row | SMILES | LC3 puncta (log2)
1 | C=CCN1C[C@H](C)N([C@H](c2ccc(C(=O)N(CC)CC)cc2)c2cccc(OC)c2)C[C@H]1C | 0.784
2 | CCCN(CCC)[C@@H]1CCc2c(OC)cccc2[C@@H]1C [(+)-UH 232 maleate] | 0.36
3 | NCCc1c[nH]c2ccc(C(N)=O)cc12 [5-Carboxamidotryptamine maleate] | 0.0843
4 | S=C(NC1CCCCC1)N1CCC(c2cnc[nH]2)CC1 [Thioperamide] | 0.0474
5 | CCCN(C/C=C/I)C1CCc2ccc(O)cc2C1 (stereo not given) [7-Hydroxy-PIPAT maleate] | -0.263
6 | NC(C(=O)O)c1nn[nH]n1 (racemic) [(RS)-(Tetrazol-5-yl)glycine] | 0.24
7 | Cc1nc(N)sc1CCN [Amthamine dihydrobromide] | 0.0368
8 | Cc1onc(O)c1C[C@H](N)C(=O)O | 0.235
9 | C=CCN1CC[C@]23c4c5ccc(O)c4O[C@H]2C(=O)CC[C@@]3(O)[C@H]1C5 [Naloxone hydrochloride] | 0.085
10 | c1ccc(CCCCN2CCC(c3ccccc3)CC2)cc1 [4-PPBP maleate] | 0.0152
11 | OC1CCCCC1N1CCC(c2ccccc2)CC1 (stereo not given) [(?)-Vesamicol hydrochloride] | 0.548
12 | Fc1ccc(C(OCCN2CCN(CCCc3ccccc3)CC2)c2ccc(F)cc2)cc1 | 0.491
13 | N=C(N)NN [Aminoguanidine hydrochloride] | 0.471
14 | Oc1ccc2c3c1O[C@H]1c4[nH]c5ccccc5c4C[C@@]4(O)[C@@H](C2)N(CC2CC2)CC[C@]314 [Naltrindole hydrochloride] | 0.245
15 | CCC(Oc1ccc(Cl)cc1)C(=O)OC1C[C@H]2CC[C@@H](C1)N2C (stereo not given in full) [SM-21 maleate] | 0.226
16 | c1ccc(CC(c2ccccc2)N2CCCCC2)cc1 (stereo not given) [(?)-1-(1,2-Diphenylethyl)piperidine maleate] | 0.167
17 | COc1ccc(CNC(=O)/C=C/c2ccc3[nH]cc(CCN(C)C)c3c2)cc1 | -0.124
18 | CC(=O)NCCc1c[nH]c2ccccc12 [N-Acetyltryptamine] | -0.161
19 | c1ccc(C2CNCc3ccccc32)cc1 (stereo not given) [4-Phenyl-1,2,3,4-tetrahydroisoquinoline hydrochloride] | 0.365
20 | CC(=O)N1CC[N+](C)(C)CC1 [4-Acetyl-1,1-dimethylpiperazinium iodide] | -0.21

Row | SMILES | LC3 puncta (log2)
21 | O=C(O)Cc1cccnc1C(=O)O [Homoquinolinic acid] | -0.131
22 | CS(=O)(=O)Nc1ccc(Cc2noc(-c3ccc4[nH]cc(CCN)c4c3)n2)cc1 | 0.431
23 | CN(C(=O)Cc1ccccc1)C(CN1CCCC1)c1ccccc1 (stereo not given) [N-MPPP Hydrochloride] | 0.385
24 | Fc1ccc(C(OCCN2CCN(C/C=C/c3ccccc3)CC2)c2ccc(F)cc2)cc1 | 0.527
25 | O=C(Cc1ccc(Cl)c(Cl)c1)N1CCCCC1CN1CCCC1 (stereo not given) | 0.372
26 | Cc1ccc(C[N+](C)(C)C)o1 [5-Methylfurmethiodide] | -0.0134
27 | COc1ccc(C(=O)N2CCCC2=O)cc1 [Aniracetam] | 0.228
28 | CCCN(CCC)C1CCc2cccc(O)c2C1 (stereo not given) [8-Hydroxy-DPAT hydrobromide] | 0.14
29 | O=C1CCCN1CC#CCN1CCCC1 [Oxotremorine sesquifumarate] | -0.285
30 | c1ccc2sc(C3(N4CCCCC4)CCCCC3)cc2c1 [BTCP maleate] | 0.288
31 | CN1C[C@H](CNC(=O)OCc2ccccc2)C[C@@H]2c3cccc4c3c(cn4C)C[C@H]21 [Metergoline] | 0.0502
32 | CCCN[C@@H]1CCc2c(OC)cccc2[C@@H]1C [(+)-AJ 76 hydrochloride] | 0.121
33 | N=C(NCc1ccc(Cl)cc1)SCCCc1c[nH]cn1 [Clobenpropit dihydrobromide] | 0.454
34 | CC(C)C[C@H]1C(=O)N2CCC[C@H]2[C@]2(O)O[C@](NC(=O)[C@@H]3C=C4c5cccc6[nH]c(Br)c(c56)C[C@H]4N(C)C3)(C(C)C)C(=O)N12 [Bromocriptine mesylate] | 0.17
35 | O=C(O)/C=C/CO [trans-4-Hydroxycrotonic acid] | -0.0373
36 | CC(C(=O)OC1CC2CCC(C1)N2C)c1ccc(Br)cc1 (stereo not given) [PG-9 maleate] | 0.116
37 | CC[N+](CC)(CCCNC1=CC(=O)C(NCCC[N+](CC)(CC)Cc2ccccc2)=CC1=O)Cc1ccccc1 [Benzoquinonium dibromide] | -0.144
38 | c1ccc2c(c1)[I+]c1ccccc1-2 [Diphenyleneiodonium chloride] | 0.217
39 | Cc1[nH]c2ccc(O)cc2c1CCN [2-Methyl-5-hydroxytryptamine hydrochloride] | -0.132
40 | c1ccc(CCCN2CCN(CCOC(c3ccccc3)c3ccccc3)CC2)cc1 | 0.0674
